Each structure is given as a SMILES string. Among all 62,000 compounds or so, about 95 (0.2%) were called active. This is one part of a sample in which actives are shown more often than they occur. Unmarked numbers belong to inactive results.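 Rule for the calls: active = inhibition above 20% in each of the two mixture wells holding the compound; inactive = inhibition of 20% or less in either well.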

A word on the inhibition: it is the relative decrease from the control value, in per cent.

In the assay the target is Cathepsin G (Homo sapiens) (UniProt P08311). As to the kind of experiment: human cathepsin G inhibitors, primary screen, biochemical, pooled compound mixtures, AMC fluorescence (AID 581).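 Note: 0% = enzyme control without mixture and 100% = blank lacking enzyme.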 As to conditions: purified enzyme, AMC-tetrapeptide fluorescence, active compounds read high, screened at 5 µM (by protocol).
Cathepsin G (Homo sapiens), sequence (P08311 21-244 limits assumed): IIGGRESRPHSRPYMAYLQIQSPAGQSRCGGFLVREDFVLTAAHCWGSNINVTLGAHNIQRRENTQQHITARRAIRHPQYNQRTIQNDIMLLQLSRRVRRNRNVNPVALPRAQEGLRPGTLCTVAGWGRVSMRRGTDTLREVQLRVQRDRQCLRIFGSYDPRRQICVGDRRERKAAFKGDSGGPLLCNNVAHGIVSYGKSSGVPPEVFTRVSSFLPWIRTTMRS
`COc1ccc(C2CC(c3ccccc3)Nc3ncnn32)cc1` (stereo not drawn): the inhibition is -0.07%.

On to `CSc1ccc(-c2c(C#N)c(N)nc3c2c(C)nn3-c2ccccc2)cc1`, for which the inhibition was 5.96%.

On to `Cc1cccc(NC(=O)C2CCN(S(=O)(=O)c3cccc4cccnc34)CC2)c1`, for which the inhibition was 10.6%. Consider `CCOC(=O)N1CCN(C(=O)c2ccc(CN(c3ccc(C)c(C)c3)S(C)(=O)=O)cc2)CC1`, for which the inhibition is 11.3%.

Take `O=C(c1ccco1)N1CCN=C1SCc1cccc(Cl)c1`: the inhibition was -1.57%. Regarding `CCC1SC2=NCCN2C1(O)c1ccc(Cl)cc1` (stereo not drawn), the inhibition was 1.99%. In the case of `CCS(=O)(=O)NCCc1ccc(OC)c(OC)c1`, the inhibition was 13.1%. Under `Cc1cccc(NC(=O)CSc2nnc(CCCCCNC(=O)OC(C)(C)C)o2)c1C` stands 6.06%; under `Cc1ccc2cc3cc(C(=O)N4CCCCCC4)oc3nc2c1`, 8.2%.

On to `COc1ccc(-n2c(SCC(=O)OC(C)C)nnc2-c2ccccn2)cc1`, for which the inhibition is 7.94%.

For the compound `Cc1c(C(=O)OCC(=O)N(CCC#N)c2ccccc2)oc2c1ccc1ccccc12`, the inhibition is 10.9%. As for `Cc1ccc(S(=O)(=O)N2CCN(Cc3cccc(C)c3O)CC2)cc1`, the inhibition was 2.48%. For `COc1ccccc1N1CC(O)=C(c2nc3ccccc3s2)C1=N`, the inhibition is -0.35%. To `COc1ccc(CCN=C2SCC(=O)N2C)cc1OC` belongs 11.6%; to `CCC(C)n1[nH]c(=O)cc1N` (stereo not drawn), 0.53%. Consider `CSc1nsc(SC)c1NC(=O)OC1CCCCC1`, for which the inhibition was 7.19%. Consider `O=C(O)CSC(NC(=O)c1cccnc1)(C(F)(F)F)C(F)(F)F`, for which the inhibition is 4.23%. Under `O=C(NCCCN1CCCCCC1)c1ccc(N2CCCC2=O)cc1` stands 1.79%. Turning to `COc1ccccc1C(=O)n1nc(-c2ccccc2)nc1N`, the inhibition is 7.93%. Consider `Cc1nnc(SCC(=O)NCCOc2ccc(Cl)cc2)n1-c1ccccc1`, for which the inhibition is 6.24%. To `O=C(Nc1ccc(S(=O)(=O)N2CCCC2)cc1Cl)C1=COCCO1` belongs -0.78%.

Regarding `CCOC(=O)CNC(=O)CSc1nnc(-c2cccc(OC)c2)n1CC`, the inhibition was -5.21%.

Take `CC(C)=C(NC(=O)c1ccco1)C(=O)NCCc1nc2ccccc2[nH]1`: the inhibition was 9.21%. Under `COc1ccc(C(=O)Nc2ccc(S(=O)(=O)Nc3onc(C)c3C)cc2)cc1OC` stands -6.97%.

`COc1ccc(C(=O)Cn2nnc(-c3ccc(N4CCOCC4)cc3)n2)cc1OC`: the inhibition is 2.19%.

For `CCOC(=O)c1ccc(NC(=O)CS(=O)(=O)c2cn(CC)c3ccccc23)cc1`, the inhibition is 29.3% (active). `O=C(c1cnn2ccccc12)N1CCc2ccccc21`: the inhibition is 10.9%. To `Cc1ccc(S(=O)(=O)N(C)CC(=O)NC2CCCC2)cc1` belongs 1.06%; to `COc1ccc(CC(=O)n2nc(-c3cccnc3)nc2N)cc1`, 14.7%; to `Oc1c(C(c2ccccn2)N2CCOCC2)ccc2cccnc12` (stereo not drawn), 13.3%.

As to `O=c1c2ccccc2[nH]c(=S)n1CCN1CCC(=C(c2ccc(F)cc2)c2ccc(F)cc2)CC1`, the inhibition is 13.1%. Consider `COc1ccc(S(=O)(=O)NC2(C(F)(F)F)N=C3SCCN3C2=O)cc1` (stereo not drawn), for which the inhibition is 11.4%. `Cc1ccccc1CSc1nnc(-c2cccnc2)n1N`: the inhibition was 14.2%. `CCN1CCN(C(=O)c2ccccc2N(C)S(=O)(=O)c2ccc(C)cc2)CC1`: the inhibition is 3.35%.

Regarding `NC(=O)C1(N2CCCCC2)CCN(C(=O)c2ccc(C#Cc3ccccc3)o2)CC1`, the inhibition is 11.6%. To `NC(=O)c1ccccc1NC(=O)c1ccccc1F` belongs 1.67%; to `CCCN1CCN(C(=O)Cn2ncc3ccccc32)CC1`, -11.9%; to `O=c1nc(N2CCOCC2)nc2n1CCO2`, 1.08%. Under `COc1ncnc2c1N=C1CC(C)(C)CC(N)=C1S2` stands -6.43%. With `Cc1noc(C)c1C(=O)Nc1ccccn1`, the inhibition was -18.6%. Under `COC(=O)c1cc(NC(=O)CN2CCC(C(N)=O)(N3CCCCC3)CC2)cc(C(=O)OC)c1` stands -6.63%; under `ON=C1/C(=N\O)CC2(C/C1=N/O)OCCO2`, -0.38%. Under `CC(=O)c1c(C)n(-c2ccc(N(C)C)cc2)c2ccc(OCC(N)=O)cc12` stands 8.67%; under `O=C(CNCCO)NC12CC3CC(CC(C3)C1)C2`, 11.2%; under `Nc1c(C(=O)NCc2ccccc2)nnn1Cc1cccc(Cl)c1`, -2.37%.

Turning to `COc1cc2[nH]c(=S)n(Cc3ccc(C)o3)c(=O)c2cc1OC`, the inhibition is -0.64%.

Turning to `COc1ccc(C(=O)n2nc(-c3ccc(Cl)cc3)nc2N)cc1OC`, the inhibition is 37.8% (active). To `O=C(c1cccnc1NCc1ccccc1)N1CCOCC1` belongs -5%. `COc1ccc(OC)c(C(=O)c2coc3ccc(OC)cc23)c1`: the inhibition is -10.9%. To `COCCCNC(=O)CCc1nc2cccnc2n1Cc1ccc(OC)cc1` belongs 11.7%; to `CCOC(=O)c1ccc(NC(=O)Cn2nnc(-c3ccc(C)cc3)n2)cc1`, -7.1%. Take `Cc1cc(Br)ccc1NC(=O)C1CCCO1` (stereo not drawn): the inhibition was 9.61%.

Turning to `COCCOC(=O)C1=C(C)Nc2nc(C)nn2C1c1ccccc1` (stereo not drawn), the inhibition was -6.8%. For `Cc1nnc(NC2=NCCCCC2)o1`, the inhibition was -1.69%. Regarding `COc1ccc2c(c1)CCc1c(C(=O)Nc3c(C)n(C)n(-c4ccccc4)c3=O)noc1-2`, the inhibition is 34.3% (active). Under `COc1ccccc1N1CCN(CCCCOc2ccc(F)cc2)CC1` stands 13.1%; under `COc1ccc(C(=O)n2nc(-c3ccc(C)cc3)nc2N)cc1OC`, 44% (active). Regarding `COc1ccc2c(c1)CCc1c(C(=O)N3CCc4ccccc4C3)noc1-2`, the inhibition is 35% (active). `CN(c1ccc(C(=O)NCCC2=CCCCC2)cc1)S(C)(=O)=O`: the inhibition was 1.87%. To `COc1cc(Br)cc(/C=N/c2ncn[nH]2)c1O` belongs 10.2%; to `CCOc1ccc(C(=O)N(Cc2ccc(N(C)C)cc2)C2CCS(=O)(=O)C2)cc1` (stereo not drawn), 7.67%. Take `O=C1N=C(N2CCOCC2)CS1`: the inhibition was -2.67%. In the case of `COc1ccc2c(c1OC)C(=O)N(c1ncn[nH]1)C2`, the inhibition was -3.84%. Take `CC(=O)N1CSCC1C(=O)O` (stereo not drawn): the inhibition was 10.9%.

Turning to `O=C(Cn1c(-c2ccc(Cl)cc2)noc1=O)N1CCN(c2ccccc2F)CC1`, the inhibition is 7.96%. As for `Cc1nn(Cc2ccc(Cl)c(Cl)c2)c(C)c1NC(=O)c1cc(C2CC2)on1`, the inhibition was -8.5%.

As to `COc1ccc(Cl)cc1NC(=O)C1CC(=O)N(c2ccc(F)cc2)C1` (stereo not drawn), the inhibition was 8.25%.

Take `O=C(CCCn1c(=O)oc2ccccc21)Nc1cccnc1`: the inhibition was -1.41%. To `COc1cccc(N(C(=O)c2ccn[nH]2)C2(C(=O)Nc3c(C)cccc3C)CCCCC2)c1` belongs 8.21%; to `O=C(CSc1nnc(-c2ccco2)n1CC1CCCO1)c1ccccc1` (stereo not drawn), 10.9%. Under `Cc1ccc(CNC(=O)C2CCCN(S(C)(=O)=O)C2)cc1` (stereo not drawn) stands -3.54%.

With `COc1ccc(N(Cc2cc3cc(OC)ccc3[nH]c2=O)S(C)(=O)=O)cc1`, the inhibition is -3.1%. For the compound `COCC(=O)Nc1nnc(COc2ccccc2)s1`, the inhibition is -21.9%. In the case of `Cc1occc1C(=O)Nc1nnc(-c2ccncc2)s1`, the inhibition is 39.2%. To `N#CC1=C(N)Oc2n[nH]c(CSc3ccccc3)c2C12C(=O)Nc1ccccc12` (stereo not drawn) belongs 13.8%.

Turning to `Cn1c(SCc2c(F)cccc2Cl)nnc1-c1cnccn1`, the inhibition was 3.17%.

As for `O=C(O)CN(Cc1ccco1)S(=O)(=O)c1ccc(F)cc1`, the inhibition was 6.5%. Under `O=C1CCCC(O)=C1C=NCCc1ccccc1` stands 33.4% (active).

With `CCOc1cc(CO)ccc1OCC(=O)N1CCCCC1`, the inhibition is 4.5%. Under `c1ccc2cc(OCCN3CCCC3)ccc2c1` stands -4.75%; under `O=C(CCCC(=O)N(CC(=O)NC1CCCC1)Cc1ccccc1Cl)Nc1ccccn1`, 7.61%; under `O=C(NC1(C(F)(F)F)N=C2SCCN2C1=O)c1ccco1` (stereo not drawn), 3.45%. To `O=C(Cn1nc(Cc2cccnc2)c2ccccc2c1=O)NCC1COc2ccccc2O1` (stereo not drawn) belongs 8.5%; to `CCc1nc(Nc2ccc3nccnc3c2)c2oc3ccccc3c2n1`, -2.89%. In the case of `O=C(Cn1c(=O)sc2ccccc21)Nc1ccc2c(c1)OCCO2`, the inhibition is 1.24%.

Take `COc1ccc(C)c2sc(=NC(=O)c3ccc(C#N)cc3)n(C)c12`: the inhibition was 1.85%. Turning to `COCCNc1nc(-n2nc(C)cc2C)nc2sc3c(c12)CCCC3`, the inhibition is -7.79%. To `CCN(CC)C(=O)C1CCC(C)(C(=O)O)C1(C)C` (stereo not drawn) belongs 11.2%; to `Cn1c(-c2ccc(C(=O)c3ccccc3)s2)nc2ccccc21`, 2.31%; to `O=C(CCN1C(=O)COc2ccccc21)NCCCN1CCN(c2ccc(F)cc2)CC1`, -3.54%. `O=C(c1ccco1)N1CCN(C(=O)C2CC(c3ccc(F)cc3)=NO2)CC1` (stereo not drawn): the inhibition was 2.3%. As for `CN(Cc1ccccc1)C(=O)CCNC(=O)Cn1cnc2ccccc2c1=O`, the inhibition was -3.7%. For `COc1ccc(C2C(C#N)=C(N)Oc3n[nH]c(C)c32)cc1CN1CCN(c2ccc(F)cc2)CC1` (stereo not drawn), the inhibition is -3.59%. As to `CCOC(=O)c1csc(NC(=O)c2ccc(S(=O)(=O)N3CCCC3)cc2)n1`, the inhibition was -0.28%. On to `COc1ccc(OCCCON2C(=O)c3ccccc3C2=O)cc1`, for which the inhibition was -4.08%. Under `c1ccc2c(c1)OCC(c1nn3cnnc3s1)O2` (stereo not drawn) stands 1.56%; under `CN(C)c1ccnc2sc3c(=O)n(Cc4ccccc4)cnc3c12`, -4.39%; under `NC(=O)CCCC1=NS(=O)(=O)c2ccccc2N1`, 4.5%.

Source of the values: PubChem BioAssay AID581 (PCMD, 2007).
